# Hits are enriched below; roughly 0.57% of the tested compounds scored in any of these assays.
# PrP UTR inh: inhibition of PrP 5' UTR reporter expression | AID 488862 | 340,000 tested, 0.35% active | inhibition, % (no concentration beside the values) | cell-based PrP 5' UTR mRNA reporter, plate reader; in the data active = inhibition above about 52%; note: 0 = median of the neutral control wells
# TcdB GH inh: blocks C. difficile toxin B glycohydrolase activity. P18177. TcdB glycohydrolase enzymatic assay, plate reader. inhibition, % at 9.99 µM. 350,000 tested, 0.24% active. AID 652162; in the data active = inhibition above about 10%
# Yp Topo-I inh: blocks Yersinia pestis topoisomerase I activity | Y. pestis Topo-I cleavage product accumulation, plate reader | activity, % at 10 µM | 360,000 tested, 0.064% active; in the data active = activity above about 50%, passing the limit was not always enough
# BioA inh-1: inhibitors of Mycobacterium tuberculosis BioA enzyme; inhibition, % at 9.99 µM; purified M. tuberculosis BioA enzyme, plate reader; 360,000 tested, 0.096% active; AID 602481; in the data active = inhibition above about 40%
# BioA inh-2: blocks M. tuberculosis BioA aminotransferase; shares compounds with BioA inh-1; purified BioA enzyme, plate reader, dose response; max activity, %; 310 tested, under 10 active;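 note: top concentration of the dilution series was 10 µM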
# HepG2 tox 2: cytotoxicity in HepG2 cells; plate reader; max activity, %; shares compounds with BioA inh-1; 310 tested, under 10 active
# 3T3 cytotox 5: kills NIH3T3 cells; NIH3T3 cytotoxicity, plate reader; 310 tested, under 10 active; activity change, negative = cytotoxicity, % at 26 µM; AID 651900; shares compounds with BioA inh-1
# The depositor's hits bear a star; i = inactive; nt = no result shown; [ ] = dose if it differs, or a comment. Unless noted, the rule behind the calls is not given here.
SMILES,PrP UTR inh,TcdB GH inh,Yp Topo-I inh,BioA inh-1,BioA inh-2,HepG2 tox 2,3T3 cytotox 5
COc1ccccc1NC(=O)N[C@@H]1CC[C@H](CCn2cc(-c3cccnc3)nn2)O[C@H]1CO,nt,0,nt,57*,5,i,-9
O=C(CN1C(=O)/C(=C/c2cccc(Br)c2)SC1=S)Nc1cccnc1,-20,-1,17,88*,5,4,0
COC(=O)Cc1[nH]n(-c2ccccc2)c(=O)c1C(C)=Nc1ccccc1,-30,0,-5,3,nt,nt,nt
C[C@@H]1CN([C@@H](C)CO)C(=O)c2cccc(NC(=O)CCCCCC(=O)Nc3ccccc3N)c2O[C@@H]1CN(C)C(=O)Nc1cccc2ccccc12,nt,2,nt,nt,nt,nt,nt
C[C@@H]1CN([C@@H](C)CO)C(=O)c2cc(NC(=O)Cn3cnnn3)ccc2O[C@H]1CN(C)Cc1ccncc1,nt,0,nt,3,nt,nt,nt
CNC(=O)C[C@@H]1CC[C@H]2[C@@H](COC[C@H](O)CN2C(=O)Nc2cccc(OC)c2)O1,nt,-1,nt,1,nt,nt,nt
COc1ccc(NC2c3ccccc3C(=O)N2c2cccnc2)cc1Cl (stereo unspecified),-17,0,1,51*,-7,-16,-3
O=C1CCCc2c1cc(C(=O)NCCCN1CCOCC1)c(=O)n2-c1ccc(Cl)cc1,-19,3,12,45*,-5,-4,-2
CSc1ccc(S(=O)(=O)N2CCC(C(=O)Nc3cccnc3)CC2)cc1,-11,-3,-4,71*,-6,-17,3
CC(=O)OC1CC2OC3C=C(C)CCC3(C)C1(C)C21CO1 (stereo unspecified),nt,0,1,0,nt,nt,nt
C[C@H]1CN([C@@H](C)CO)C(=O)c2cc(C#Cc3ccncc3)cnc2O[C@H]1CN(C)Cc1ccncc1,nt,nt,nt,-1,nt,nt,nt
Cn1ncc2cc3c(Nc4ccc(Cl)cc4)cccc3nc21,nt,0,nt,81*,-4,-9,-3
S=c1nc(-c2cc(Cl)cc(Cl)c2)[nH][nH]1,-18,5,0,nt,nt,nt,nt
CC(=O)Nc1ccc(N(C(=O)c2ccco2)C(C(=O)NC2CCCCC2)c2ccccc2)cc1 (stereo unspecified),-25,0,4,-1,nt,nt,nt
Cc1c(OC(C)C(=O)NCc2ccccn2)ccc2c3c(c(=O)oc12)CCC3 (stereo unspecified),-10,0,2,43*,-8,-5,-3
COc1ccc(NC(=O)c2ccc(Cl)nc2)cc1S(=O)(=O)N1CCOCC1,-17,0,4,59*,-9,-14,-4
O=c1[nH]c(=O)n(C2OC(CO)C(O)C(O)C2O)cc1F (stereo unspecified),nt,1,nt,nt,nt,nt,nt
O=C(Nc1ccccc1)N[C@@H]1CC[C@H](CCn2cc(C3(O)CCCC3)nn2)O[C@H]1CO,nt,-3,nt,6,nt,nt,nt
CC(C)(C)[S@](=O)N1Cc2cc(C(=O)NCc3ccccc3F)nc(-c3cccc(-c4cccnc4)c3)c2[C@@H]1CCO,nt,1,nt,42*,-7,i,-5[23.5 µM]
C/C=C/c1ccc2c(c1)O[C@H](CN(C)C(=O)CN1CCOCC1)[C@@H](C)CN([C@@H](C)CO)S2(=O)=O,nt,-1,nt,2,nt,nt,nt
Cc1nc2c(C(=O)N3CCN(c4ccccn4)CC3)cnn2c(C)c1Cc1cccc(Cl)c1,-16,nt,19,40*,-6,11,5
O=C(C1CCC1)N1CC[C@@H]2[C@@H](CO)Nc3ccc(Br)cc3[C@@H]21,nt,0,nt,nt,nt,nt,nt
COc1ccc(F)cc1C(=O)C1CCCN(C(=O)c2ccc(C(C)=O)s2)C1 (stereo unspecified),-10,0,11,71*,-8,-16,-3
O=C(Nc1nccs1)[C@H]1[C@H](CO)[C@H]2Cn3c(ccc(-c4cccnc4)c3=O)[C@H]2N1CC1CCCC1,nt,1,nt,52*,-6,i,14
CCCCC[C@H]1CCCCC[C@H](O)C[C@H](O)[C@@H](O)/C=C/C(=O)O1,nt,1,nt,nt,nt,nt,nt
CC1(C(=O)NCc2ccc(F)c(F)c2)Cc2c(-c3cccc(C(N)=O)c3)ccnc2O1 (stereo unspecified),nt,1,10,62*,20,14,-1
CNC(C)C(=O)NC(C(=O)N1CCCC1C(=O)NNc1ccccc1)C(C)C (stereo unspecified),-37,-2,1,-1,nt,nt,nt
